Results from PubChem BioAssay (NCI).
Values joined by “and” are separate entries in the source; they are usually repeats but may differ in a detail not shown here. Equal values may be shown once. This is part of a sample that, as a whole, favours compounds with a hit. Of some 79,000 tested, about 15% had one in any assay. Values without a mark were called inactive. Active and inactive are the calls of the source. Cut-off read from the data, not from the text of the source: active = growth inhibition above about 70%; inactive = the rest.

Assay: NCI Yeast Anticancer Drug Screen. Data for the bub3 strain (AID 167)
Conditions: S. cerevisiae bub3 mutant strain, at 50.0 µM, active compounds read high
In short: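 Mutant yeast screening strain plus compound; vehicle-treated cultures serve as the 0% inhibition reference.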
Compound `CC1(c2ccccc2)CCC(=O)NC1=O` (stereo not given) has a growth inhibition of 7.85%.
`C(#Cc1ccccc1)c1ccccc1.[C-]#[O+].[C-]#[O+].[C-]#[O+].[C-]#[O+].[C-]#[O+].[C-]#[O+].[Co].[Co]` gave a growth inhibition of 5.2%.
`CCN1CCC(OC(=O)c2ccccc2)(c2nccc3ccccc23)CC1` showed a growth inhibition of 9.75%.
In the case of `COC(=O)c1ccccc1NP(=O)(O)Oc1ccccc1` (tested in a mixture with another compound), the growth inhibition is reported as -2.7%.
`O=C1NN(c2ccccc2)C(=O)C1c1ccccc1` (stereo not given) gave a growth inhibition of -5.9%.
Work on `COc1ccc2c3c1OC1C(C)(O)C(O)CC4C(C2)N(C)CCC341` (stereo not given) yielded a growth inhibition of 4.4%.
With `CN1CCc2c([nH]c3ccccc23)C1` the growth inhibition was 1.2%.
With `CC(C)C1CN1CC(O)Cn1ccnc1[N+](=O)[O-]` (stereo not given) the growth inhibition was 7.35%.
With `O=C(Oc1cc(Cl)c(S(=O)(=O)F)cc1Cl)c1ccccc1Cl` the growth inhibition was 94.9% (active).
Compound `COC(=O)C1(C(=O)OC)Cc2ccc(C)cc2C2=C1C(=O)c1ccccc1C2=O` has a growth inhibition of -3.4%.
`CCC1=C(CC2NCCc3cc(OC)c(OC)cc32)CC2c3ccccc3CCN2C1` (stereo not given) showed a growth inhibition of -22.8%.
In the case of `NP(=S)(Oc1ccc(Cl)cc1)Oc1ccc(Cl)cc1`, the growth inhibition is reported as 49.3%.
In the case of `O=C1/C(=C\c2ccccc2)N2CCC1CC2`, the growth inhibition is reported as -18.1%.
`NC(C(=O)[O-])C(=O)[O-].NC1CCCCC1N.[Pt+4]` showed a growth inhibition of -17.9%.
With `CN(C)CCN=C(N)N[N+](=O)[O-]` the growth inhibition was 2.4%.
`CC(C)CCC1(CC[N+](C)(C)C)C(=O)NC(=O)NC1=O` gave a growth inhibition of 10.7%.
`CC1(C)OC2(C)CCC1C(O)C2N1CCCCC1` (stereo not given) gave a growth inhibition of -1%.
For `CCOC(=O)/C(=C\c1ccc(OC)cc1)[Se]c1ccccc1`, the growth inhibition was 44.6%.
For `CC1=CC(=O)CC2(C)CCC(C(C)CC(=O)CC(C)C)CC12OO` (stereo not given), the growth inhibition was 89.4% (active).
`CC1(C)N=C(c2ccccc2)C2(c3ccccc3)N1C2(C)C` (stereo not given) showed a growth inhibition of 5.6%.
Work on `C[N+](C)=c1nc(N2CCc3ccccc3C2)ss1` yielded a growth inhibition of 12.1%.
With `C[C@@H]1C[C@@]2(O[C@@H]2C)C(=O)O[C@@H]2CCN3CC=C(COC(=O)[C@]1(C)O)[C@H]23` the growth inhibition was -4.9%.
For `O=C(CS(=O)(=O)O)Nc1ccccc1`, the growth inhibition was 17.1%.
For `C[CH2][Sn]1([CH2]C)[O]C(=O)[O][Sn]([CH2]C)([CH2]C)[O]1`, the growth inhibition was -6.05%.
In the case of `O=C(OCCOCCOC(=O)C(Cl)(Cl)Cl)C(Cl)(Cl)Cl`, the growth inhibition is reported as -46.6%.
`CC(C)(C)[SH+]CC[SH+]C(C)(C)C.[C-]#[O+].[C-]#[O+].[C-]#[O+].[C-]#[O+].[Cr]` showed a growth inhibition of 3.65%.
For `COC(=O)C1=C(C)N2CCCOC2(C)C(C(=O)OC)C1c1cccc(Cl)c1` (stereo not given), the growth inhibition was 44.4%.
Work on `O=C(O)C(C(=O)O)P(=S)(S)c1ccccc1` (stereo not given) yielded a growth inhibition of 35.3%.
For `C[P+](CCl)(CCl)CCl`, the growth inhibition was -7.6%.
In the case of `S=C(SSC(=S)N(Cc1ccccc1)Cc1ccccc1)N(Cc1ccccc1)Cc1ccccc1`, the growth inhibition is reported as -20.6%.
With `C[CH2][Sn](/[CH]=C/C=C/OC)([CH2]C)[CH2]C` the growth inhibition was 83.4% (active).
For `O=C(O)c1cc[c]([Hg][S]c2ncnc3nc[nH]c23)cc1`, the growth inhibition was 97.5% (active).
Work on `CCCCCCCC[As](=O)(O)CCCCCCCC` yielded a growth inhibition of -0.7%.
Compound `C=CP(=O)(OCCCl)OCCCl` has a growth inhibition of -1.6%.
With `Cc1cc(N(CCCl)CCCl)ccc1CN1CCCN(Cc2ccc(N(CCCl)CCCl)cc2C)C1c1cc(O)cc(Br)c1` the growth inhibition was 9.3%.
In the case of `C[N+](C)(C)CCNP(=O)(Oc1ccccc1)c1ccccc1` (stereo not given), the growth inhibition is reported as -1.55%.
In the case of `C/C=C/CC1(c2ccccc2)C(=O)NC(=S)NC1=O`, the growth inhibition is reported as -6%.
Compound `CCOC(=O)C(Cc1ccc(N(CCCl)CCCl)cc1)NC(=O)CNC(C)=O` (stereo not given) has a growth inhibition of -10.4%.
With `CC(C(=O)O)C(Br)C(=O)O` (stereo not given) the growth inhibition was 5.85%.
With `CC(NC1=NCCO1)c1cccs1` (stereo not given) the growth inhibition was 15.7%.

Assay: NCI Yeast Anticancer Drug Screen. Data for the mlh1 rad18 strain (AID 175)
Conditions: S. cerevisiae mlh1 rad18 strain growth inhibition; at 50.0 µM; active compounds read high
In short: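 Test agents were incubated with a yeast strain of defined genotype (DNA damage repair defect). Inhibition of growth was derived by comparison with vehicle-exposed cultures.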
`CC1(c2ccccc2)CCC(=O)NC1=O` (stereo not given) showed a growth inhibition of 38.6%.
`C(#Cc1ccccc1)c1ccccc1.[C-]#[O+].[C-]#[O+].[C-]#[O+].[C-]#[O+].[C-]#[O+].[C-]#[O+].[Co].[Co]` gave a growth inhibition of 53.2%.
Work on `CCN1CCC(OC(=O)c2ccccc2)(c2nccc3ccccc23)CC1` yielded a growth inhibition of 8.9%.
In the case of `COC(=O)c1ccccc1NP(=O)(O)Oc1ccccc1` (tested in a mixture with another compound), the growth inhibition is reported as -11.9%.
`O=C1NN(c2ccccc2)C(=O)C1c1ccccc1` (stereo not given) gave a growth inhibition of 41.5%.
In the case of `COc1ccc2c3c1OC1C(C)(O)C(O)CC4C(C2)N(C)CCC341` (stereo not given), the growth inhibition is reported as 14.1%.
`CN1CCc2c([nH]c3ccccc23)C1` gave a growth inhibition of -45.1%.
In the case of `CC(C)C1CN1CC(O)Cn1ccnc1[N+](=O)[O-]` (stereo not given), the growth inhibition is reported as -19.2%.
With `O=C(Oc1cc(Cl)c(S(=O)(=O)F)cc1Cl)c1ccccc1Cl` the growth inhibition was 96.8% (active).
With `COC(=O)C1(C(=O)OC)Cc2ccc(C)cc2C2=C1C(=O)c1ccccc1C2=O` the growth inhibition was 7.85%.
In the case of `CCC1=C(CC2NCCc3cc(OC)c(OC)cc32)CC2c3ccccc3CCN2C1` (stereo not given), the growth inhibition is reported as -16.3%.
In the case of `NP(=S)(Oc1ccc(Cl)cc1)Oc1ccc(Cl)cc1`, the growth inhibition is reported as 91.5% (active).
Work on `O=C1/C(=C\c2ccccc2)N2CCC1CC2` yielded a growth inhibition of -20.6%.
With `NC(C(=O)[O-])C(=O)[O-].NC1CCCCC1N.[Pt+4]` the growth inhibition was -3.2%.
For `CN(C)CCN=C(N)N[N+](=O)[O-]`, the growth inhibition was -38%.
`CC(C)CCC1(CC[N+](C)(C)C)C(=O)NC(=O)NC1=O` showed a growth inhibition of -7.05%.
Compound `CC1(C)OC2(C)CCC1C(O)C2N1CCCCC1` (stereo not given) has a growth inhibition of -8.6%.
`CCOC(=O)/C(=C\c1ccc(OC)cc1)[Se]c1ccccc1` showed a growth inhibition of 59.9%.
For `CC1=CC(=O)CC2(C)CCC(C(C)CC(=O)CC(C)C)CC12OO` (stereo not given), the growth inhibition was 91.3% (active) and 89.5% (active).
Compound `CC1(C)N=C(c2ccccc2)C2(c3ccccc3)N1C2(C)C` (stereo not given) has a growth inhibition of -18.1%.
In the case of `C[N+](C)=c1nc(N2CCc3ccccc3C2)ss1`, the growth inhibition is reported as 47.7%.
For `C[C@@H]1C[C@@]2(O[C@@H]2C)C(=O)O[C@@H]2CCN3CC=C(COC(=O)[C@]1(C)O)[C@H]23`, the growth inhibition was -75%.
`O=C(CS(=O)(=O)O)Nc1ccccc1` showed a growth inhibition of 22.2%.
With `C[CH2][Sn]1([CH2]C)[O]C(=O)[O][Sn]([CH2]C)([CH2]C)[O]1` the growth inhibition was -53.3%.
`O=C(OCCOCCOC(=O)C(Cl)(Cl)Cl)C(Cl)(Cl)Cl` gave a growth inhibition of 7.95%.
`CC(C)(C)[SH+]CC[SH+]C(C)(C)C.[C-]#[O+].[C-]#[O+].[C-]#[O+].[C-]#[O+].[Cr]` gave a growth inhibition of 3.35%.
With `COC(=O)C1=C(C)N2CCCOC2(C)C(C(=O)OC)C1c1cccc(Cl)c1` (stereo not given) the growth inhibition was 61.5%.
Compound `O=C(O)C(C(=O)O)P(=S)(S)c1ccccc1` (stereo not given) has a growth inhibition of 14.5%.
`C[P+](CCl)(CCl)CCl` showed a growth inhibition of -10%.
`S=C(SSC(=S)N(Cc1ccccc1)Cc1ccccc1)N(Cc1ccccc1)Cc1ccccc1` gave a growth inhibition of 12%.
For `C[CH2][Sn](/[CH]=C/C=C/OC)([CH2]C)[CH2]C`, the growth inhibition was 89.7% (active).
For `O=C(O)c1cc[c]([Hg][S]c2ncnc3nc[nH]c23)cc1`, the growth inhibition was 98.9% (active).
For `CCCCCCCC[As](=O)(O)CCCCCCCC`, the growth inhibition was -10.2%.
Compound `C=CP(=O)(OCCCl)OCCCl` has a growth inhibition of 12.9%.
`Cc1cc(N(CCCl)CCCl)ccc1CN1CCCN(Cc2ccc(N(CCCl)CCCl)cc2C)C1c1cc(O)cc(Br)c1` showed a growth inhibition of 37.9%.
`C[N+](C)(C)CCNP(=O)(Oc1ccccc1)c1ccccc1` (stereo not given) gave a growth inhibition of 21.6%.
Work on `C/C=C/CC1(c2ccccc2)C(=O)NC(=S)NC1=O` yielded a growth inhibition of 5.9%.
Work on `CCOC(=O)C(Cc1ccc(N(CCCl)CCCl)cc1)NC(=O)CNC(C)=O` (stereo not given) yielded a growth inhibition of 10.3%.
With `CC(C(=O)O)C(Br)C(=O)O` (stereo not given) the growth inhibition was 9.7%.
Work on `CC(NC1=NCCO1)c1cccs1` (stereo not given) yielded a growth inhibition of -12.9%.
